Results filed as inconclusive are left out. The source made the active and inactive calls. Unless noted, calls follow the shape of the dose curve; as a rule, active = well fitted curve in the direction sought with a large enough effect; inconclusive = small, poorly fitted or top-dose-only effect, or another doubt; inactive = no such curve, though single readings can be large; an effect the other way counts as inactive or inconclusive.
Experiments:
[1] = P-glycoprotein substrates identified in KB-8-5-11 adenocarcinoma cell line, qHTS therapeutic library screen (AID 1346987); also: nearly all actives have a fitted effect of over 65% in size; also: potency is read from the fitted curve at half-maximal effect
Procedure, shortened: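 KB-8-5-11: colchicine-selected sub-line of KB-3-1 over-expressing P-gp; assay medium lacked colchicine. 72 h drug exposure at 37 degree C, CellTiter-Glo.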

[2] = test system: Zika virus NS2B-NS3 protease (linked construct); assay: Primary screen NINDS Rhodamine qHTS for Zika virus inhibitors (AID 1347160); also: nearly all actives have a fitted effect of over 55% in size; also: potency is read from the fitted curve at half-maximal effect; as to activity change, negative = inhibition: % is scaled to controls: 0 for no effect and ±100 for the full control effect
Procedure, shortened: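 Kinetic fluorescence (Ex 480 nm, Em 540 nm) over 15 min with 1.5 microM Rhodamine110 peptide and 25 nM linked protease.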

[3] = target: Calcium and integrin-binding protein 1 (Homo sapiens) (UniProt Q99828); assay: Primary qHTS for Identification of Calcium Integrin Binding Protein 1 (CIB1) Competitor (AID 1508620);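 also: GST tagged CIB1 binding a fluorescein labelled alphaIIb integrin peptide tracer; top concentration of the series differs between compounds; % is scaled to controls: 0 for no effect and ±100 for the full control effect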
Procedure, shortened: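 CIB1-GST (1 uM final) and compound incubated 15 min at room temperature before adding FITC-alphaIIb peptide tracer (100 nM final). Competition for binding read by fluorescence polarization (ex 480, em 540) after another 15 min at room temperature.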

[4] = Cytotoxicity counterscreen for inhibitors of SARS-CoV-2 cell entry (AID 1645845; calls by dose curve; also: nearly all actives have a fitted effect of over 50% in size)
Procedure, shortened: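 48 h compound treatment (after 1 h preincubation), HEK293-ACE2 cells, 37 C/5% CO2; ATP luminescence endpoint; normalized to cell wells and media blanks.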

[5] = Primary qHTS for inhibitors of nuclear receptor binding SET domain protein 2 (NSD2) in an isogenic RCH-ACV NSD2 p.E1099K mutant (9B) (AID 1645876); also: nearly all actives have a fitted effect of over 70% in size; also: potency is read from the fitted curve at half-maximal effect
[6] = target: Glutathione peroxidase 1 (Homo sapiens) (UniProt P07203); assay: Primary qHTS Assay for Inhibitors of Recombinant Selenoprotein Glutathione Peroxidase 1 (GPX1) (AID 1845191); also: nearly all actives have a fitted effect of over 65% in size; as to activity, negative = inhibition: % is scaled to controls: 0 for no effect and ±100 for the full control effect
Procedure, shortened: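 10 nM GPX1 + cpd, 30 min RT; start w/ 1 mM GSH, 0.5 mM cumene hydroperoxide, 0.5 mM NADPH, 100 nM GR, 0.01% BSA; buffer 50 mM Tris-HCl pH 7.5, 2 mM EDTA, 150 mM NaCl; Fl 340/450, 0 & 15 min.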

[7] = target: Phospholipid hydroperoxide glutathione peroxidase GPX4 (Homo sapiens) (UniProt P36969); assay: Primary qHTS Assay for Inhibitors of Recombinant Selenoprotein Glutathione Peroxidase 4 (GPX4) (AID 1845192); also: nearly all actives have a fitted effect of over 65% in size; as to activity change, negative = inhibition: % is scaled to controls: 0 for no effect and ±100 for the full control effect
Procedure, shortened: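 NADPH consumption, followed by fluorescence at 340/450 nm between 0 and 15 min, reports GPX4 activity via coupled glutathione reductase (100 nM). Enzyme 200 nM was pre-exposed to compound 30 min; 0.5 mM cumene hydroperoxide and 1 mM GSH served as substrates.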

[8] = target: Luciferin 4-monooxygenase (Photinus pyralis) (UniProt P08659); assay: Primary firefly luciferase (FLuc) qHTS assay for identification of artifact compounds. (AID 1845220); conditions: outcome: dose series up to 54.1 µM unless noted; also: nearly all actives have a fitted effect of over 60% in size;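 as to activity change, negative = inhibition: plate controls were DMSO vehicle for no effect and no enzyme for full effect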
Procedure, shortened: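 Compounds sat 15 min at room temperature with 10 uM luciferin and 10 uM ATP (pH 7.6 Tris acetate). Firefly luciferase (10 nM final) was then added, and luminescence was read 5 min later. Data normalized to no-enzyme and DMSO controls were Hill-fitted.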

[9] = test system: Nanoluciferase (engineered Oplophorus gracilirostris luciferase); assay: Primary Nanoluciferase (NLuc) qHTS assay for identification of artifact compounds. (AID 1845222);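 also: 0% = DMSO and -100% = no enzyme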
Procedure, shortened: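 Luminescence from secreted NLuc (filtered, 1:55-diluted S16 cell medium) read 5 min after Nano-Glo substrate; compounds preincubated 15 min, RT. Hill fits of inhibition normalized to DMSO and no-enzyme.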

[10] = test system: HeLa; assay: Primary qHTS to identify gynecologic anti-cancer compounds using libraries of approved drugs and bioactive compounds (AID 1345084); conditions: Gynecologic cancer cell panel viability, ATPlite luminescence, 48 h; series mostly up to 57.5 µM; also: nearly all actives have a fitted effect of over 55% in size; also: potency is read from the fitted curve at half-maximal effect
Procedure, shortened: (§1)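 Luminescence from the ATPlite ATP-monitoring reagent indicates viable cell number; lower signal means cytotoxicity. Cells received compound 16 h after seeding and were exposed for 48 h across five concentrations.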

[11] = test system: JEG-3; assay: as above; conditions: Gynecologic cancer cell panel viability, ATPlite luminescence, 48 h; series mostly up to 57.5 µM
Procedure, shortened: as §1

[12] = test system: OV90; assay: as above; conditions: Gynecologic cancer cell panel viability, ATPlite luminescence, 48 h; series mostly up to 57.5 µM
Procedure, shortened: as §1

[13] = test system: KB-3-1; assay: Cytotoxic Profiling of Annotated Libraries Using Quantitative High-Throughput Screening (AID 1296008); conditions: Five cell lines viability, CellTiter-Glo ATP luminescence, 48-72 h; max response: active compounds read low; also: nearly all actives have a fitted effect of over 60% in size; also: potency is read from the fitted curve at half-maximal effect
Procedure, shortened: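 Cytotoxicity was measured as CellTiter-Glo ATP luminescence, read after 10 min at room temperature. Compound treatment of the cells lasted 48 or 72 hr at 37 degrees Celsius in a qHTS format.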

Phospholipid hydroperoxide glutathione peroxidase GPX4 (Homo sapiens), sequence (P36969 whole entry, looked up): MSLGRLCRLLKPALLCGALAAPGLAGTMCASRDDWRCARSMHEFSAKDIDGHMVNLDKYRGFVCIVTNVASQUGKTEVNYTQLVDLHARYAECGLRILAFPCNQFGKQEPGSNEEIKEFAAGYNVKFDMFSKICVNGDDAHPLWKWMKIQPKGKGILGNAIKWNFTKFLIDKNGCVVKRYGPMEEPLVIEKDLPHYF
Glutathione peroxidase 1 (Homo sapiens), sequence (P07203 whole entry, looked up): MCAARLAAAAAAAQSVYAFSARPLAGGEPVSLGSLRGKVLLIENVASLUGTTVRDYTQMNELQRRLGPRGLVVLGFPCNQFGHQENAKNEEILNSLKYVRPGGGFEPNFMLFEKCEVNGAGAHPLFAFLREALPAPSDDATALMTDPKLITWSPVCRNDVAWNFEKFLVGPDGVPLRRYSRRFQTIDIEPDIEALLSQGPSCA
Calcium and integrin-binding protein 1 (Homo sapiens), sequence (Q99828 whole entry, looked up): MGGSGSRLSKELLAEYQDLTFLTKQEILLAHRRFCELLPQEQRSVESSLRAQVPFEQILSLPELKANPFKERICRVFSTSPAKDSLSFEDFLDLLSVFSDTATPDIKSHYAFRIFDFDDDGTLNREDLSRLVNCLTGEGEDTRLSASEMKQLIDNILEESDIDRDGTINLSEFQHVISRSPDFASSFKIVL

COc1ccc(C(C)(C)C)cc1CN[C@H]1C2CCN(CC2)[C@H]1C(c1ccccc1)c1ccccc1
active: Potency [1] 18.4 µM | Potency [5] 6.49 µM
inactive: Potency [2] | Potency [3] | Potency [4] | Potency [6] | Potency [7] | outcome [8] | Potency [9] | Potency [10] | Potency [11] | Potency [12]

CC(=O)O[C@H]1C(=O)[C@]2(C)C(O)C[C@H]3OC[C@@]3(OC(C)=O)[C@H]2[C@H](OC(=O)c2ccccc2)[C@]2(O)C[C@H](O)C(C)=C1C2(C)C (some centres not stated)
inactive: Potency [1] | Potency [2] | Potency [6] | Potency [7] | outcome [8] | Potency [9] | Potency [10] | Potency [11] | Potency [12]

CN(CC[C@H](N)CC(=O)N[C@H]1C=C[C@@H](n2ccc(N)nc2=O)O[C@@H]1C(=O)O)C(=N)N
inactive: activity change, negative = inhibition [2] 10.8% [at 10.7 µM] | Potency [3] | activity change, negative = viability loss [5] -2.6% [at 9.23 µM] | activity, negative = inhibition [6] -3.97% [at 9.52 µM] | outcome [7] inactive [at 9.73 µM] | outcome [8] inactive [at 11.6 µM] | activity, negative = inhibition [9] 0% [at 11.6 µM] | activity change, negative = cytotoxicity [10] 9.86% [at 11.6 µM] | activity change, negative = cytotoxicity [11] 12.8% [at 11.6 µM] | activity change, negative = cytotoxicity [12] -7.37% [at 11.6 µM]

CCOC(=O)C1(CCc2ccccc2)CCN(Cc2ccc(NC(C)=O)cc2)CC1
inactive: Potency [2] | Potency [3] | Potency [6] | Potency [7] | Potency [9] | max response [13] -17.7% | Potency [10] | Potency [11] | Potency [12]

CC(C)(O)/C=C/C(=O)[C@](C)(O)[C@H]1[C@H](O)C[C@@]2(C)[C@@H]3CC=C4[C@@H](C[C@H](O)C(=O)C4(C)C)[C@]3(C)C(=O)C[C@]12C
active: Potency [1] 0.448 µM | Potency [5] 0.252 µM | Potency [13] 0.448 µM | Potency [10] 2.51 µM | Potency [12] 1.26 µM
inactive: Potency [2] | Potency [3] | Potency [6] | Potency [7] | outcome [8] | Potency [9]

CC(C)=CCC[C@]1(C)C=Cc2c(O)c3c(c(CC=C(C)C)c2O1)O[C@]12C(=C[C@@H]4CC1C(C)(C)O[C@@]2(C/C=C(/C)C(=O)O)C4=O)C3=O
active: Potency [1] 4.11 µM | Potency [2] 2.82 µM | Potency [5] 0.578 µM | Potency [10] 5.01 µM | Potency [11] 3.98 µM | Potency [12] 5.01 µM
inactive: outcome [8] | Potency [9]

C[C@]12CC[C@H](OC3OC(CO)C(O)C(O)C3OC3OC(CO)C(O)C(O)C3O)C[C@@H]1CC[C@@H]1C2CC[C@]2(C)[C@@H](C3=CC(=O)OC3)CC[C@]12O (some centres not stated)
active: Potency [5] 4.3 µM
inactive: Potency [2] | Potency [3] | Potency [6] | Potency [7] | outcome [8] | Potency [9] | max response [13] 6.08% | Potency [10] | Potency [11] | Potency [12]

C[C@]12CC[C@H](O[C@@H]3O[C@H](CO)[C@@H](O)[C@H](O)[C@H]3O)CC1CC[C@@H]1C2CC[C@]2(C)[C@@H](C3=CC(=O)OC3)CC[C@]12O (some centres not stated)
inactive: Potency [2] | Potency [3] | Potency [6] | Potency [7] | Potency [9] | Potency [12]
active: Potency [1] 6.32 µM | Potency [5] 2.52 µM | Potency [10] 10 µM

Cc1ccc(-n2nccn2)c(C(=O)N2CCN(c3nc4cc(Cl)ccc4o3)CCC2C)c1 (configuration not stated)
active: Potency [5] 16.3 µM
inactive: Potency [2] | Potency [7] | Potency [9] | Potency [10] | Potency [11] | Potency [12]

CC1=CC2/C=C(\C)CCC(O)C(O)/C=C/C(=O)C23C(=O)NC(CC(C)C)C3C1C (configuration not stated)
active: Potency [5] 2.24 µM
inactive: Potency [2] | Potency [3] | Potency [6] | Potency [7] | outcome [8] | Potency [9]

CC(C)C(=O)O[C@H]1[C@@H]2[C@H](C)C(=O)O[C@@H]2C[C@@H](C)[C@@H]2C=CC(=O)[C@]21C
active: Potency [1] 16.1 µM | Potency [5] 3.58 µM | Potency [11] 10 µM
inactive: Potency [2] | Potency [3] | Potency [6] | Potency [7] | outcome [8] | Potency [9]

C[C@@H]1Cc2c(Cl)cc(C(=O)N[C@@H](Cc3ccccc3)C(=O)O)c(O)c2C(=O)O1
inactive: Potency [2] | Potency [3] | outcome [8] | Potency [9] | Potency [10] | Potency [11] | Potency [12]
active: Potency [5] 8.98 µM

COC[C@]12CN(C)C3C4[C@H](OC)[C@H]1C3(C(OC)C[C@H]2O)[C@H]1C[C@@]2(O)[C@H](OC(=O)c3ccccc3)[C@@H]1[C@]4(O)[C@@H](O)[C@@H]2OC (some centres not stated)
inactive: Potency [1] | Potency [2] | Potency [3] | Potency [5] | Potency [6] | Potency [7] | outcome [8] | Potency [9] | max response [13] -0.453%

C[C@H]1CN(Cc2ccc(CC(=O)N3CCC(Nc4cccc(F)c4)CC3)cc2)CCN1
inactive: Potency [2] | Potency [6] | Potency [7] | outcome [8] | Potency [9] | max response [13] -18.3% | Potency [10] | Potency [11] | Potency [12]

CCCCCn1cc(C(=O)Cc2ccccc2OC)c2ccccc21
inactive: Potency [2] | Potency [3] | Potency [6] | Potency [7] | outcome [8] | Potency [9] | Potency [10] | Potency [11] | Potency [12]
